Dicer inh: human Dicer pre-microRNA cleavage inhibition. z-score at 25 µM. Q9UPY3. cat-ELCCA pre-miR-21 Dicer processing, chemiluminescence; stronger effect = higher value. 47,000 compounds, 6% hits; in the data active = z-score above about 3, passing the limit was not always enough;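 note: higher signal means more uncleaved substrate so more Dicer inhibition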
Target sequence (Q9UPY3 whole entry, looked up): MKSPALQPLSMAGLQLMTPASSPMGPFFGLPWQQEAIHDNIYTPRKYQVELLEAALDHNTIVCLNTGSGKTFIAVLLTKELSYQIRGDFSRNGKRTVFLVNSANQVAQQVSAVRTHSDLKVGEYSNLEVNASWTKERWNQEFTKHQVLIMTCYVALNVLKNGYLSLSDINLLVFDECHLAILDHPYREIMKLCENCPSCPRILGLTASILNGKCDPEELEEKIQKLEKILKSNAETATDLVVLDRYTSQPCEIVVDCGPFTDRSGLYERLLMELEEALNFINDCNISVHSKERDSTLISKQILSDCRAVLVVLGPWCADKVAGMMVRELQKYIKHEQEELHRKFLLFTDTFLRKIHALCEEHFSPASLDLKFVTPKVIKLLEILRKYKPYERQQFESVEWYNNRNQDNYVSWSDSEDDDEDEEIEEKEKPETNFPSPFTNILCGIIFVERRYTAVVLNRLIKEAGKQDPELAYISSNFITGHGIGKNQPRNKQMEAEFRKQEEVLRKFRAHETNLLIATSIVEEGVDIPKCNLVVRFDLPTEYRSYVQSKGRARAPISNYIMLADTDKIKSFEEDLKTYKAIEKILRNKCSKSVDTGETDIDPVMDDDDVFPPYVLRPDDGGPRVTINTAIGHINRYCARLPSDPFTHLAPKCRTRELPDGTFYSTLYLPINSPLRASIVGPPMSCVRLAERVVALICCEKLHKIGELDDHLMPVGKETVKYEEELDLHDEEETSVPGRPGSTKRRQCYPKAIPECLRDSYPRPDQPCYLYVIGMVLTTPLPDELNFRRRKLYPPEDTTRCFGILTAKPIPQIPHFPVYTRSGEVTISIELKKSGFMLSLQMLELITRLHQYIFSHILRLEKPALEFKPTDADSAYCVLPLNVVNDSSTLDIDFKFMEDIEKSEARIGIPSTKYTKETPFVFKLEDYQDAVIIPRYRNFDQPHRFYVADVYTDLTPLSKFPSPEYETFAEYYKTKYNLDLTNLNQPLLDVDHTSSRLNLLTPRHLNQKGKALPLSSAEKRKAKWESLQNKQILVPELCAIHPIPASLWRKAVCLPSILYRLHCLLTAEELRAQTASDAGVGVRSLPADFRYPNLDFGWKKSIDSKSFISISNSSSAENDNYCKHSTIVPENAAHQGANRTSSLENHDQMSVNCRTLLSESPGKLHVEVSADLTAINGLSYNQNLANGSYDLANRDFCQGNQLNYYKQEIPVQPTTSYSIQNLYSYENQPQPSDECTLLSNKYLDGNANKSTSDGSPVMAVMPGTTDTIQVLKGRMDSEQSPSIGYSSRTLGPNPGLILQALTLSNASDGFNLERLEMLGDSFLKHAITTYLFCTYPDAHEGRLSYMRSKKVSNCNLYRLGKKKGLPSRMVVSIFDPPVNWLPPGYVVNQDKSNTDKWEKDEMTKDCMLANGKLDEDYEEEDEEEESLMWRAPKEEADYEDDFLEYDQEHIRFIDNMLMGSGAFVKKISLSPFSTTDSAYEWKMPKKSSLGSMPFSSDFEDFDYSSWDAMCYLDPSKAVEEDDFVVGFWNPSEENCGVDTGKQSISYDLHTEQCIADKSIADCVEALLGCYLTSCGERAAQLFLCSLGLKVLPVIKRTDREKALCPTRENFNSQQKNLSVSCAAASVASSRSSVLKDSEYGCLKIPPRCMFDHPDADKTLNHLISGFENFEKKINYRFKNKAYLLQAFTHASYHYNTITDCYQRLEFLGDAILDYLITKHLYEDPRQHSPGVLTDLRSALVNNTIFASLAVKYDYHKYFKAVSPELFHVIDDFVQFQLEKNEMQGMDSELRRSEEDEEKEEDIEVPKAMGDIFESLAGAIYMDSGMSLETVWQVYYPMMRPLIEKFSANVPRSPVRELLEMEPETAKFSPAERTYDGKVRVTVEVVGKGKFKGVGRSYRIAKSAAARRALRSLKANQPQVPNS
Hits are given with their value. Only a selection was taken, and hits are over-represented in it overall.

CCCC(Nc1ncnc2ccccc12)C(=O)O (configuration not stated) was read as Dicer inh inactive.
`CN1CCN(C(c2cccs2)c2ccc3cccnc3c2O)CC1` (configuration not stated) gave Dicer inh inactive.
Screening Clc1ccc(Nc2nc(-c3ccncc3)cs2)cc1 returned Dicer inh 5.6.
Screening NC(N)=NC(N)=Nc1ccccc1 returned Dicer inh inactive.
Screening COc1ccc(/C=N/Nc2ncnc3sc4c(c23)CCCC4)cc1 returned Dicer inh inactive.
`CCOC(=O)C(NC(=O)c1cc2ccccc2s1)C(=O)OCC` gave Dicer inh inactive.
CCOC(=O)C1=C(C)NC2=C(C(=O)CC(C)(C)C2)C1c1ccc(OCC)cc1 (configuration not stated) was read as Dicer inh inactive.
`CCOc1ccccc1O[C@@H](c1ccccc1)[C@H]1CNCCO1` gave Dicer inh inactive.
Screening CCCN1C(=O)C2(/C(=C(/O)c3ccc(OCC)cc3)C(=O)C(=O)N2CCOC)c2ccccc21 (configuration not stated) returned Dicer inh inactive.
`N#Cc1ccsc1NC(=O)CSCC(=O)O` gave Dicer inh inactive.
O=C(Nc1nnc(SCCN2C(=O)c3ccccc3S2(=O)=O)s1)c1ccccc1 was read as Dicer inh 3.5.
For COc1nc2c(c(-c3ccco3)c1C#N)Cc1ccccc1-2 the results were Dicer inh inactive.
`Cc1cccc(Cl)c1NC(=S)NN` gave Dicer inh inactive.
For Cc1cc(C)c(S(=O)(=O)N2CCN(Cc3ccc4c(c3)OCO4)CC2)c(C)c1 the results were Dicer inh inactive.
Screening COC(=O)c1ccc(COCOCc2ccc(C(=O)OC)o2)o1 returned Dicer inh inactive.
NC(=S)Nc1ccc(C2CCCCC2)cc1 was read as Dicer inh inactive.
Screening Oc1ccc(Cl)cc1C1=NN2C(C1)c1ccccc1OC2c1ccsc1 (configuration not stated) returned Dicer inh 6.7.
Cc1ccc(C(=O)O)c2c1NC(c1ccc(Cl)cc1)C1CC=CC21 (configuration not stated) was read as Dicer inh inactive.
For Cn1c(-c2ccc(F)cc2)cnc1NCc1cccc(Cl)c1 the results were Dicer inh inactive.
Screening CC1CCC(C)N(C(=O)c2cc3n(n2)C(C(F)(F)F)CC(c2ccco2)N3)C1 (configuration not stated) returned Dicer inh inactive.
`CCOC(=O)c1c(NC(=O)C2CC(Cl)=CCC2C(=O)O)sc(C)c1C` (configuration not stated) gave Dicer inh inactive.
Screening CCOc1ccc(C2c3c(oc4ccccc4c3=O)C(=O)N2c2ccccn2)cc1 (configuration not stated) returned Dicer inh inactive.
For O=C1CCC(=O)N1CC(=O)N1c2ccccc2Sc2ccccc21 the results were Dicer inh inactive.
CCOC(=O)c1cc(CC)sc1NC(=S)Nc1cccc(Cl)c1 was read as Dicer inh 7.09.
For Cc1nc(C)c(-c2ccnc(N)n2)s1 the results were Dicer inh inactive.
Screening COc1ccc2c(c1)CCC1C2=NN(C)C1c1ccc(F)cc1 (configuration not stated) returned Dicer inh inactive.
Screening Cc1csc(C(=O)O/N=C(\N)c2ccc(Cl)cc2)c1Cl returned Dicer inh inactive.
For O=C(CSc1nnc2ccccn12)Nc1ccc(Cl)cc1 the results were Dicer inh inactive.
For O=[N+]([O-])c1cc(Cl)ccc1S(=O)(=O)c1ccc(Cl)cc1 the results were Dicer inh inactive.
Screening CCOC(=O)CSc1nc(C)c2ccccc2n1 returned Dicer inh inactive.
For CCOC(=O)C1=C(C)NC(=O)C1CC(=O)Nc1ccc(C(=O)OCC)cc1 (configuration not stated) the results were Dicer inh inactive.
Screening O=C(NCc1ccccn1)c1cc2n(n1)C(C(F)(F)F)CC(c1ccco1)N2 (configuration not stated) returned Dicer inh inactive.
`CCOC(=O)CCc1c(C)nc2c(-c3ccc(F)cc3)c(C)[nH]n2c1=O` gave Dicer inh inactive.
Screening Cc1ccc(-c2nnc(NCc3ccccc3)c3ccccc23)cc1S(N)(=O)=O returned Dicer inh inactive.
C/C(=N\NC(=O)c1ccc(C(C)(C)C)cc1)c1ccccc1O was read as Dicer inh inactive.
Screening CN1C(C(=O)c2ccccc2)=C(OC(=O)COc2ccccc2)c2ccccc2S1(=O)=O returned Dicer inh inactive.
For CCc1ccc(S(=O)(=O)Nc2ccc3oc(=O)sc3c2)cc1 the results were Dicer inh 7.88.
CCOC(=O)Cn1c(C)cc(=O)c2cccc(OC)c21 was read as Dicer inh inactive.
Cc1cc(Sc2nnc(N)s2)c2ccccc2n1 was read as Dicer inh inactive.
Screening CCOc1ccc2nc3c(nc2c1)-c1ccccc1C3=O returned Dicer inh inactive.
For CCOC(=O)c1sc2nc(SCc3ccccc3)nc(-c3ccc(OC)cc3)c2c1N the results were Dicer inh inactive.
`O=C1c2ccc([N+](=O)[O-])cc2C(=O)N1CNc1cc(C(F)(F)F)cc(C(F)(F)F)c1` gave Dicer inh inactive.
Screening Cc1nn(C(C)(C)C)c(NC(=O)c2ccc(Cl)cc2Cl)c1Br returned Dicer inh 3.3.
`CC1(C)CC(=O)C=C(SCC(=O)Nc2ccc(Cl)cc2)S1` gave Dicer inh inactive.
`COc1ccc(C2NC(=O)c3ccccc3N2)cc1O` (configuration not stated) gave Dicer inh inactive.
Screening Cc1cc2n(n1)C(c1ccc(N(C)C)cc1)Nc1ccccc1-2 (configuration not stated) returned Dicer inh inactive.
Screening CC1=C(Oc2ccc(Cl)cc2)C(C)(O)N=C(C(F)(F)F)N1 (configuration not stated) returned Dicer inh inactive.
`Fc1cccc(CN2CCN(C3CCCC3)CC2)c1` gave Dicer inh 3.8.
Screening CCN1C(=O)C2(/C(=C(/O)c3ccc(C)c(F)c3)C(=O)C(=O)N2CCN2CCOCC2)c2ccccc21 (configuration not stated) returned Dicer inh inactive.
Screening CCOC(=O)C1CCCN(C(=O)Cn2cnc3c2c(=O)n(C)c(=O)n3C)C1 (configuration not stated) returned Dicer inh 7.17.
O=C(CC1CC(=O)Oc2ccccc21)Nc1nccs1 (configuration not stated) was read as Dicer inh 3.8.
For Cn1c(=O)c2c(nc(NC3CCCCC3)n2Cc2ccc(F)cc2)n(C)c1=O the results were Dicer inh inactive.
`CC(=O)Oc1ccc(C2C(C(=O)OC(C)C)=C(C)NC3=C2C(=O)CC(c2cccs2)C3)cc1` (configuration not stated) gave Dicer inh inactive.
`O=C(/C=C/C(=O)Oc1ccc(Cl)cc1Cl)Oc1ccc(Cl)cc1Cl` gave Dicer inh 3.7.
`CSc1sc(C)cc1C1C(C#N)=C(N)N(c2cccnc2)C2=C1C(=O)CC(c1ccccc1)C2` (configuration not stated) gave Dicer inh 5.8.
For CC1CN(Cc2c(O)ccc3c(=O)c(Oc4ccc5ccccc5c4)c(C(F)(F)F)oc23)CC(C)O1 (configuration not stated) the results were Dicer inh inactive.
COc1ccc(OC)c(S(=O)(=O)c2ccc(Cl)cc2[N+](=O)[O-])c1 was read as Dicer inh 4.2.
CC(C)C12CN3CC(C(C)C)(CN(C1)C3c1ccc(O)cc1O)C2=O (configuration not stated) was read as Dicer inh 5.67.
For ONC=Nc1ccccc1Sc1nc2cc(Cl)ccc2s1 the results were Dicer inh 3.1.
FC(F)(F)c1ccc(N2CCC(n3cccc3)CC2)nc1 was read as Dicer inh inactive.
COc1ccc(C2c3c(ccc4ccccc34)OC23C(=O)C=Cc2ccccc23)cc1 (configuration not stated) was read as Dicer inh inactive.
Screening CCC12CN3CC(CC)(CN(C1)C3c1ccc(F)cc1)C2=O (configuration not stated) returned Dicer inh inactive.
Screening O=c1c2cnn(-c3ccccc3)c2ncn1/N=C/c1ccc(OCc2ccccc2)cc1 returned Dicer inh inactive.
CCOc1nc(-c2cccc(OC)c2)ccc1-c1noc(C)n1 was read as Dicer inh inactive.
`N#C/C(=C\O)c1nc2ccccc2s1` gave Dicer inh inactive.
COCCOC(=O)C1=C(C)N=C2SCCC(=O)N2C1c1ccccc1Cl (configuration not stated) was read as Dicer inh inactive.
For CCN1C(=O)C2(/C(=C(/O)c3ccc(OC)cc3)C(=O)C(=O)N2CCOC)c2ccccc21 (configuration not stated) the results were Dicer inh inactive.
CSc1nnc(-c2sc3nc(C)cc(C)c3c2N)n1Cc1ccccc1 was read as Dicer inh inactive.

Screens from PubChem.
